# System: HCI01 (cells of a triple-negative basal-like breast cancer xenograft)
# Assay: cell viability of combination (% of vehicle); higher = less cytotoxic
# Conditions: 1 µM; 72 h; partner dose: 10 nM
# Experimental: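 PDX cells were treated for 72 h with each drug at 1 µM plus afatinib (10 nM; 1 µM for WHIM30). Luciferase viability is expressed as percent of vehicle.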
row,SMILES,cell viability of combination
1,CCCCCCCCCCCC[N+](C)(C)CCOc1ccccc1.[Br-] [Domiphen Bromide] + CN(C)C/C=C/C(=O)Nc1cc2c(Nc3ccc(F)c(Cl)c3)ncnc2cc1O[C@H]1CCOC1 [Afatinib],51
2,CCCCCCCCCCCCCCCC[n+]1ccccc1.[Cl-] [Cetylpyridinium Chloride] + CN(C)C/C=C/C(=O)Nc1cc2c(Nc3ccc(F)c(Cl)c3)ncnc2cc1O[C@H]1CCOC1 [Afatinib],52
3,Cc1cc(C(C#N)c2ccc(Cl)cc2)c(Cl)cc1NC(=O)c1cc(I)cc(I)c1[O-].[Na+] (stereo not given) [Closantel Sodium] + CN(C)C/C=C/C(=O)Nc1cc2c(Nc3ccc(F)c(Cl)c3)ncnc2cc1O[C@H]1CCOC1 [Afatinib],53.2
4,CCCCCCCCCCCCCCCC[N+](C)(C)C.[Br-] [Cetrimonium Bromide (CTAB)] + CN(C)C/C=C/C(=O)Nc1cc2c(Nc3ccc(F)c(Cl)c3)ncnc2cc1O[C@H]1CCOC1 [Afatinib],50.1
5,Cc1cc(C(C#N)c2ccc(Cl)cc2)c(Cl)cc1NC(=O)c1cc(I)cc(I)c1O (stereo not given) [Closantel] + CN(C)C/C=C/C(=O)Nc1cc2c(Nc3ccc(F)c(Cl)c3)ncnc2cc1O[C@H]1CCOC1 [Afatinib],50.6
